Reference: PubChem BioAssay AID1159580 (chemical genetic matrix, 2015)
The whole screen tested about 5,500 compounds, of which about 2,000 (36%) were called active. Another 18% or so got no clear call; they are omitted. Some of the results follow. Values without a mark were called inactive. Cut-off read from the data, not from the text of the source: active = normalized growth mostly below about 0.91 (no sharp cut-off); inconclusive = no clear call, values can overlap the other calls; inactive = mostly above about 0.92.

Experiment: chemical genetic growth profiling, strain panel (AID 1159580);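 note: tested at 20 µM; growth read once vehicle control cultures reached saturation at 30 °C; 1 = growth at the plate median or of vehicle wells; lower values mean less growth of the strain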
Conditions: growth OD

Structure (SMILES): O=C(Nc1ccccc1)Nc1ccccc1
- normalized growth (S. cerevisiae deletion strains, locus YKL009W, strain mrt4, stronger effect = lower value): 0.956
- normalized growth (S. cerevisiae deletion strains, locus YKL068W, stronger effect = lower value): 0.975
- normalized growth (S. cerevisiae deletion strains, locus YKL085W, strain MDH1 (second series), stronger effect = lower value): 0.979
- normalized growth (S. cerevisiae deletion strains, locus YKL085W, strain MDH1, stronger effect = lower value): 0.979
- normalized growth (S. cerevisiae deletion strains, locus YKL160W, strain elf1, stronger effect = lower value): 0.95
- normalized growth (S. cerevisiae deletion strains, locus YKR001C, strain vps1, stronger effect = lower value): 0.97
- normalized growth (S. cerevisiae deletion strains, locus YKR026C, strain gcn3, stronger effect = lower value): 0.967
- normalized growth (S. cerevisiae deletion strains, locus YKR091W, strain srl3, stronger effect = lower value): 0.962
- normalized growth (S. cerevisiae deletion strains, locus YLL001W, strain dnm1, stronger effect = lower value): 0.982
- normalized growth (S. cerevisiae deletion strains, locus YLL026W, stronger effect = lower value): 0.958
- normalized growth (S. cerevisiae deletion strains, locus YLL041C, strain sdh2, stronger effect = lower value): 0.982
- normalized growth (S. cerevisiae deletion strains, locus YLR027C, strain aat2, stronger effect = lower value): 0.944
- normalized growth (S. cerevisiae deletion strains, locus YLR039C, strain RIC1, stronger effect = lower value): 1.38 [resistant] (active)
- normalized growth (S. cerevisiae deletion strains, locus YLR058C, strain SHM2, stronger effect = lower value): 0.99
- normalized growth (S. cerevisiae deletion strains, locus YLR102C, strain apc9, stronger effect = lower value): 0.98
- normalized growth (S. cerevisiae deletion strains, locus YLR113W, strain HOG1, stronger effect = lower value): 1.01
- normalized growth (S. cerevisiae deletion strains, locus YLR221C, strain rsa3, stronger effect = lower value): 0.957
- normalized growth (S. cerevisiae deletion strains, locus YLR258W, strain gsy2, stronger effect = lower value): 0.974
- normalized growth (S. cerevisiae deletion strains, locus YLR262C, strain YPT6 (second series), stronger effect = lower value): 0.96
- normalized growth (S. cerevisiae deletion strains, locus YLR262C, strain YPT6, stronger effect = lower value): 1.34
- normalized growth (S. cerevisiae deletion strains, locus YLR268W, strain sec22, stronger effect = lower value): 0.989
- normalized growth (S. cerevisiae deletion strains, locus YLR320W, strain mms22, stronger effect = lower value): 0.99
- normalized growth (S. cerevisiae deletion strains, locus YLR342W, strain FKS1 (second series), stronger effect = lower value): 0.991
- normalized growth (S. cerevisiae deletion strains, locus YLR342W, strain FKS1, stronger effect = lower value): 0.972
- normalized growth (S. cerevisiae deletion strains, locus YLR357W, strain rsc2, stronger effect = lower value): 0.96
- normalized growth (S. cerevisiae deletion strains, locus YLR370C, strain arc18, stronger effect = lower value): 0.932
- normalized growth (S. cerevisiae deletion strains, locus YLR371W, strain rom2, stronger effect = lower value): 0.944
- normalized growth (S. cerevisiae deletion strains, locus YLR384C, strain iki3, stronger effect = lower value): 0.967
- normalized growth (S. cerevisiae deletion strains, locus YLR418C, strain cdc73, stronger effect = lower value): 1.06
- normalized growth (S. cerevisiae deletion strains, locus YML016C, strain PPZ1, stronger effect = lower value): 0.991
- normalized growth (S. cerevisiae deletion strains, locus YML032C, strain rad52, stronger effect = lower value): 0.98
- normalized growth (S. cerevisiae deletion strains, locus YML120C, strain ndi1, stronger effect = lower value): 0.98
- normalized growth (S. cerevisiae deletion strains, locus YML124C, strain tub3, stronger effect = lower value): 0.971
- normalized growth (S. cerevisiae deletion strains, locus YMR058W, strain fet3, stronger effect = lower value): 0.946
- normalized growth (S. cerevisiae deletion strains, locus YMR078C, strain ctf18, stronger effect = lower value): 0.981
- normalized growth (S. cerevisiae deletion strains, locus YMR125W, strain sto1, stronger effect = lower value): 0.949
- normalized growth (S. cerevisiae deletion strains, locus YMR129W, stronger effect = lower value): 0.959
- normalized growth (S. cerevisiae deletion strains, locus YMR205C, strain PFK2, stronger effect = lower value): 0.984
- normalized growth (S. cerevisiae deletion strains, locus YMR223W, strain ubp8, stronger effect = lower value): 0.976
- normalized growth (S. cerevisiae deletion strains, locus YMR231W, strain pep5, stronger effect = lower value): 0.99
- normalized growth (S. cerevisiae deletion strains, locus YMR263W, strain SAP30, stronger effect = lower value): 1
- normalized growth (S. cerevisiae deletion strains, locus YMR307W, strain GAS1, stronger effect = lower value): 1.34
- normalized growth (S. cerevisiae deletion strains, locus YNL067W, strain RPL9B, stronger effect = lower value): 0.996
- normalized growth (S. cerevisiae deletion strains, locus YNL071W, strain lat1, stronger effect = lower value): 0.965
- normalized growth (S. cerevisiae deletion strains, locus YNL128W, strain TEP1, stronger effect = lower value): 1
- normalized growth (S. cerevisiae deletion strains, locus YNL183C, strain NPR1, stronger effect = lower value): 0.949
- normalized growth (S. cerevisiae deletion strains, locus YNL209W, strain ssb2, stronger effect = lower value): 0.966
- normalized growth (S. cerevisiae deletion strains, locus YNL233W, strain BNI4, stronger effect = lower value): 1.05
- normalized growth (S. cerevisiae deletion strains, locus YNL248C, strain rpa49, stronger effect = lower value): 0.921
- normalized growth (S. cerevisiae deletion strains, locus YNL250W, strain rad50, stronger effect = lower value): 0.973
- normalized growth (S. cerevisiae deletion strains, locus YNL271C, strain bni1, stronger effect = lower value): 0.978
- normalized growth (S. cerevisiae deletion strains, locus YNL298W, strain CLA4, stronger effect = lower value): 1.02
- normalized growth (S. cerevisiae deletion strains, locus YNL307C, strain MCK1, stronger effect = lower value): 0.985
- normalized growth (S. cerevisiae deletion strains, locus YNL322C, strain KRE1 (second series), stronger effect = lower value): 0.965
- normalized growth (S. cerevisiae deletion strains, locus YNR049C, strain mso1, stronger effect = lower value): 0.95
- normalized growth (S. cerevisiae deletion strains, locus YNR052C, strain pop2, stronger effect = lower value): 0.993
- normalized growth (S. cerevisiae deletion strains, locus YOL012C, strain htz1): 0.934
- normalized growth (S. cerevisiae deletion strains, locus YOL147C, strain pex11, stronger effect = lower value): 0.978
- normalized growth (S. cerevisiae deletion strains, locus YOR001W, strain rrp6, stronger effect = lower value): 0.957
- normalized growth (S. cerevisiae deletion strains, locus YOR061W, strain CKA2, stronger effect = lower value): 1.02
- normalized growth (S. cerevisiae deletion strains, locus YOR069W, strain VPS5, stronger effect = lower value): 1
- normalized growth (S. cerevisiae deletion strains, locus YOR070C, strain gyp1, stronger effect = lower value): 0.977
- normalized growth (S. cerevisiae deletion strains, locus YOR080W, strain dia2, stronger effect = lower value): 0.963
- normalized growth (S. cerevisiae deletion strains, locus YOR083W, strain WHI5, stronger effect = lower value): 0.959
- normalized growth (S. cerevisiae deletion strains, locus YOR106W, strain vam3, stronger effect = lower value): 0.902
- normalized growth (S. cerevisiae deletion strains, locus YOR136W, strain idh2, stronger effect = lower value): 0.996
- normalized growth (S. cerevisiae deletion strains, locus YOR144C, strain elg1, stronger effect = lower value): 0.97
- normalized growth (S. cerevisiae deletion strains, locus YOR184W, strain ser1, stronger effect = lower value): 1.03
- normalized growth (S. cerevisiae deletion strains, locus YOR231W, strain MKK1, stronger effect = lower value): 1.01
- normalized growth (S. cerevisiae deletion strains, locus YOR265W, strain rbl2, stronger effect = lower value): 0.964
- normalized growth (S. cerevisiae deletion strains, locus YOR270C, strain vph1, stronger effect = lower value): 0.875
- normalized growth (S. cerevisiae deletion strains, locus YOR290C, strain snf2, stronger effect = lower value): 0.907
- normalized growth (S. cerevisiae deletion strains, locus YOR316C, strain cot1, stronger effect = lower value): 0.989
- normalized growth (S. cerevisiae deletion strains, locus YPL051W, strain arl3, stronger effect = lower value): 0.928
- normalized growth (S. cerevisiae deletion strains, locus YPL055C, strain LGE1, stronger effect = lower value): 1.17
- normalized growth (S. cerevisiae deletion strains, locus YPL078C, strain atp4, stronger effect = lower value): 0.923
- normalized growth (S. cerevisiae deletion strains, locus YPL106C, strain sse1, stronger effect = lower value): 0.932
- normalized growth (S. cerevisiae deletion strains, locus YPL240C, strain hsp82, stronger effect = lower value): 0.967
- normalized growth (S. cerevisiae deletion strains, locus YPL241C, strain CIN2, stronger effect = lower value): 0.998
- normalized growth (S. cerevisiae deletion strains, locus YPL256C, strain CLN2, stronger effect = lower value): 0.985
- normalized growth (S. cerevisiae deletion strains, locus YPR119W, strain clb2, stronger effect = lower value): 0.966
- normalized growth (S. cerevisiae deletion strains, locus YPR141C, strain kar3, stronger effect = lower value): 0.975
- normalized growth (S. cerevisiae deletion strains, locus YPR163C, strain tif3, stronger effect = lower value): 0.987
- normalized growth (S. cerevisiae deletion strains, locus YPR167C, strain met16, stronger effect = lower value): 0.984
- normalized growth (S. cerevisiae deletion strains, strain wtn01, stronger effect = lower value): 0.996
- normalized growth (S. cerevisiae strains, strain wild type, stronger effect = lower value): 1.07
